This note sets out measurements from PubChem BioAssay (EPA / NIEHS).

Several values for one entry are separate records, joined by “and”; a condition that tells them apart may be missing. Identical values can stand only once. Activity calls are given as the source filed them. Rule for the calls: active = hit-call score of the fitted dose curve at least 0.9, where 1 is the maximum; inactive = score below 0.9.

Read-out in this experiment: Interleukin-8 (IL8), CXCL8 (gene 3576)
Kind of experiment: BSK_SAg_IL8: BioMAP Diversity Plus: SAg Assay for Interleukin-8 (IL8) Biomarker Activity (AID 2283094). The note with it: primary human HUVEC with PBMC; actives raise or lower the signal. The gist of the method: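 Human umbilical vein endothelial cells co-cultured with peripheral blood mononuclear cells; IL-8 measured by ELISA 24 h after chemical dosing. Bidirectional concentration-response fitting used DMSO as negative control and activity baseline.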
Consider `CCCCCCCCCCCCOS(=O)(=O)O`, for which the outcome was inactive. A word on the AC50: it is the concentration at which the activity in the assay is half-maximal. Take `CC(C)(C)c1ccc(O)c(O)c1`: the concentration at half-maximal activity (AC50) is 20000 nM (active). With `O=C(O)CCC(F)(F)C(F)(F)C(F)(F)C(F)(F)C(F)(F)F`, the result was inactive.

With `O=C(NCc1ncc(C(F)(F)F)cc1Cl)c1c(Cl)cccc1Cl`, the result was inactive.

Regarding `O=C(NO)c1ccccc1`, the result was inactive. On the same count and under the same terms, as for `Clc1ccc(Nc2nnc(Cc3ccncc3)c3ccccc23)cc1`, the entry is “inactive”. On to `CCCCC=O`, for which the outcome was inactive. Still for that read-out and setting: the result for `Oc1ccc(Cc2ccccc2O)cc1` reads “inactive”; that for `O=C1OC2(c3ccccc31)c1cc(I)c(O)c(I)c1Oc1c2cc(I)c(O)c1I`, “inactive”. In the case of `C=COC(=O)C(C)(C)CCCCCC`, the result was inactive. Take `NC(=NCCCCCCN=C(N)/N=C(\N)Nc1ccc(Cl)cc1)/N=C(\N)Nc1ccc(Cl)cc1`: the half-maximal activity concentration (AC50) was 896 nM (active). `C=CC(=O)OCCC(F)(F)C(F)(F)C(F)(F)C(F)(F)C(F)(F)C(F)(F)C(F)(F)C(F)(F)F`: the result was inactive. On the same count and under the same terms, the result for `CCCCCCCCCCCC` reads “inactive”. Consider `Oc1c(Cl)cc(Cl)cc1Sc1cc(Cl)cc(Cl)c1O`, for which the AC50 is 4.54 µM (active) and 5.28 µM (active). Take `COc1cc(OC)nc(NC(=O)NS(=O)(=O)Nc2ccccc2C(=O)N(C)C)n1`: the outcome was inactive.

With `O=C(O)C(F)(F)OC(F)(F)C(F)(F)OC(F)(F)C(F)(F)OC(F)(F)C(F)(F)C(F)(F)C(F)(F)F`, the AC50 was 30 µM (active) and 24.7 µM (active). For `Cc1cccc2c1ccc1ccccc12`, the result was inactive. `COc1cccc(O)c1`: the result was inactive. The same measure, in the same setting: the result for `C=CC(=C)CC/C=C(\C)CCC=C(C)C` reads “inactive”; that for `O=C(c1ccccc1)c1ccccc1`, “inactive”. As to `Cc1[nH]nc2c1N=C(c1ccccc1Cl)c1cc([N+](=O)[O-])ccc1N2`, the concentration at half-maximal activity (AC50) was 893 nM (active).
